# Measurements: PubChem BioAssay (EPA / NIEHS)
# Inconclusive results are not listed. Active and inactive are the calls of the source. Rule for the calls, unless noted: active = hit-call score of the fitted dose curve at least 0.9, where 1 is the maximum; inactive = score below 0.9.
# What was measured:
# [1] = tested on: SRY-box transcription factor 17 (SOX17) Protein Expression, Deisenroth Lab, SOX17 (gene 64321); test: CCTE_Deisenroth_DEVTOX-GLR_Endo_SOX17: CCTE's DevTox GLR-Endo Assay Evaluation of SRY-box transcription factor 17 (SOX17) Protein Expression, Deisenroth Lab (AID 2284413)
# How it was run: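 RUES2-GLR human pluripotent cells were differentiated toward endoderm for 48 h and received two compound doses 24 h apart (1 nM - 200 uM, 10 points). High-content imaging of fixed cells gave the percent SOX17+ cells per cell count, expressed as percent change versus 0.2% DMSO.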
# [2] = tested on: Brachyury (BRA) Protein Expression, TBXT (gene 6862); test: CCTE_Deisenroth_DEVTOX-GLR_Endo_BRA: CCTE's DevTox GLR-Endo Assay Evaluation of Brachyury (BRA) Protein Expression, Deisenroth Lab (AID 2284417)
# Protocol: CCTE_Deisenroth_DEVTOX-GLR_Endo assay is a cell-based, multiplex-readout assay that uses RUES2-GLR, a human pluripotent cell line, with measurements taken at 48 hours after chemical dosing in a 384-well microplateCCTE_Deisenroth_DEVTOX-GLR_Endo_BRA is 1 of 4 assay components calculated from the CCTE_Deisenroth_DEVTOX-GLR_Endo assay and it measures the percentage of cells in an mesoderm state. Using a type of inducible fluorescent protein reporter, gain-of-signal activity can be used to understand changes in gene expression with fluorescent microscopy. The percentage of BRA+ cells are determined by calculating the number of BRA+ cells divided by the cell count. To generalize the intended target to other relatable targets, this assay component is annotated to the transcription factor intended target family, where the subfamily is T-box protein.Data from the assay component CCTE_Deisenroth_DEVTOX-GLR_Endo_BRA was analyzed as 1 assay endpoint. The endpoint is the percent BRA+ cell population minus the 0.2% DMSO control in the CCTE_Deisenroth_DEVTOX-GLR_Endo assay. Furthermore, this assay endpoint can be referred to as a secondary readout, because this assay has produced multiple assay endpoints where this one serves as a measure of mesoderm differentiation.
# (§1) All assay protocols are aligned to the DevTox GLR-Endo assay workflow. Cells are seeded into 384-well microplates for 24 hours prior to initiating differentiation in defined media for a total duration of 48 hours. A total of two chemical exposures are administered in 24-hour intervals during the 48-hour differentiation period. At the assay termination point, cells are fixed and stained with a fluorescent dye demarcating the nucleus. High-content imaging is used to acquire brightfield and fluorescent channel images across 5 fields per well. Cell identification and mean biomarker fluorescence intensities are calculated with image analysis software to determine the total cell counts for viability assessment and the biomarker expression frequency for each lineage-dependent assay. A typical experimental design tests a 10-point concentration series (1 nM - 200 uM) for 28 compounds in single technical replicate. Assay plate controls include non-differentiated pluripotent cells (baseline control), lineage-specific differentiated cells (differentiation control), and DMSO solvent exposed differentiated cells (solvent control). Experiments typically comprise a minimum of four experimental replicates (n=4).
# [3] = CCTE_Deisenroth_DEVTOX-GLR_Endo_CellCount: Viability Assessment in CCTE's DevTox GLR-Endo Assay, Deisenroth Lab (AID 2284420)
# Protocol: CCTE_Deisenroth_DEVTOX-GLR_Endo assay is a cell-based, multiplex-readout assay that uses RUES2-GLR, a human pluripotent cell line, with measurements taken at 48 hours after chemical dosing in a 384-well microplateCCTE_Deisenroth_DEVTOX-GLR_Endo_CellCount is 1 of 4 assay components calculated from the CCTE_Deisenroth_DEVTOX-GLR_Endo assay and it measures cell count. Using fluorescent nuclear staining, loss-of-signal activity can be used to understand changes in cell viability with fluorescent microscopy. It is designed to make measurements of nuclei counts as a surrogate for cell number, as detected with optical fluorescence microscopy by Perkin Elmer Harmony nuclei detection algorithm. To generalize the intended target to other relatable targets, this assay component is annotated to the cell cycle intended target family, where the subfamily is cytotoxicity.Data from the assay component CCTE_Deisenroth_DEVTOX-GLR_Endo_CellCount was analyzed as 1 assay endpoint. The endpoint the percent change in cell count relative to the 0.2% DMSO control in the CCTE_Deisenroth_DEVTOX-GLR_Endo assay. Furthermore, this assay endpoint can be referred to as a primary readout, because this assay has produced multiple assay endpoints where this one serves as a measure of cytotoxicity.
# as §1
# [4] = tested on: SRY-box transcription factor 17 (SOX17) Protein Expression, Deisenroth Lab, SOX17 (gene 64321); test: CCTE_Deisenroth_DEVTOX-GLR_Pluri_SOX17: CCTE's DevTox GLR-Pluri Assay Evaluation of SRY-box transcription factor 17 (SOX17) Protein Expression, Deisenroth Lab (AID 2284427; active = hit-call score of the fitted dose curve at least 0.9, where 1 is the maximum)
# How it was run: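 RUES2-GLR pluripotent cells were induced toward endoderm over 48 h and received two compound doses 24 h apart, in a 10-point series from 1 nM to 200 uM. The percentage of SOX17+ cells among total cells was measured by high-content imaging and reported minus the 0.2% DMSO control.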
# [5] = tested on: SRY-box transcription factor 2 (SOX2) Protein Expression, Deisenroth Lab, SOX2 (gene 6657); test: CCTE_Deisenroth_DEVTOX-GLR_Pluri_SOX2: CCTE's DevTox GLR-Pluri Assay Evaluation of SRY-box transcription factor 2 (SOX2) Protein Expression, Deisenroth Lab (AID 2284428)
# Protocol: CCTE_Deisenroth_DEVTOX-GLR_Pluri assay is a cell-based, multiplex-readout assay that uses RUES2-GLR, a human pluripotent cell line, with measurements taken at 48 hours after chemical dosing in a 384-well microplateCCTE_Deisenroth_DEVTOX-GLR_Pluri_SOX2 is 1 of 4 assay components calculated from the CCTE_Deisenroth_DEVTOX-GLR_Pluri assay and it measures an the percentage of cells in an pluripotent state. Using a type of inducible fluorescent protein reporter, gain-of-signal activity can be used to understand changes in gene expression with fluorescent microscopy. The percentage of SOX2+ cells are determined by calculating the number of SOX2+ cells divided by the cell count. To generalize the intended target to other relatable targets, this assay component is annotated to the transcription factor intended target family, where the subfamily is SRY-related HMG-box.Data from the assay component CCTE_Deisenroth_DEVTOX-GLR_Pluri_SOX2 was analyzed as 1 assay endpoint. The endpoint is the percent change in the SOX2+ cell population relative to the 0.2% DMSO control in the CCTE_Deisenroth_DEVTOX-GLR_Pluri assay. Furthermore, this assay endpoint can be referred to as a primary readout, because this assay has produced multiple assay endpoints where this one serves as a measure of […].
# as §1
# [6] = tested on: Brachyury (BRA) Protein Expression, Deisenroth Lab, TBXT (gene 6862); test: CCTE_Deisenroth_DEVTOX-GLR_Pluri_BRA: CCTE's DevTox GLR-Pluri Assay Evaluation of Brachyury (BRA) Protein Expression, Deisenroth Lab (AID 2284429; active = hit-call score of the fitted dose curve at least 0.9, where 1 is the maximum)
# How it was run: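 RUES2-GLR human pluripotent cells differentiated 48 hours with two chemical exposures 24 hours apart, 10-point series 1 nM–200 uM. Fixed, nuclear-stained, imaged; endpoint is percent BRA+ cells minus 0.2% DMSO control.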
# [7] = CCTE_Deisenroth_DEVTOX-GLR_Pluri_CellCount: Viability Assessment in CCTE's DevTox GLR-Pluri Assay Evaluation of Total Cell Counts, Deisenroth Lab (AID 2284430)
# Protocol: CCTE_Deisenroth_DEVTOX-GLR_Pluri assay is a cell-based, multiplex-readout assay that uses RUES2-GLR, a human pluripotent cell line, with measurements taken at 48 hours after chemical dosing in a 384-well microplateCCTE_Deisenroth_DEVTOX-GLR_Pluri_CellCount is 1 of 4 assay components calculated from the CCTE_Deisenroth_DEVTOX-GLR_Pluri assay and it measures cell count. Using fluorescent nuclei staining, gain-of-signal activity can be used to understand changes in cell viability with fluorescent microscopy. It is designed to make measurements of nuclei counts as a surrogate for cell number, as detected with optical fluorescence microscopy by Perkin Elmer Harmony nuclei detection algorithm. To generalize the intended target to other relatable targets, this assay component is annotated to the cell cycle intended target family, where the subfamily is cytotoxicity.Data from the assay component CCTE_Deisenroth_DEVTOX-GLR_Pluri_CellCount was analyzed as 1 assay endpoint. The endpoint the percent change in the cell count relative to the 0.2% DMSO control in the CCTE_Deisenroth_DEVTOX-GLR_Pluri assay. Furthermore, this assay endpoint can be referred to as a primary readout, because this assay has produced multiple assay endpoints where this one serves as a measure of cytotoxicity.
# as §1
# TTR (gene 7276) = test: CCTE_GLTED_hTTR_0.125uM: CCTE's human Transthyretin (hTTR) Inhibition Assay, with 0.125uM TTR, Great Lakes Toxicology and Ecology Division (GLTED) Lab (AID 2284431);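 note: hits lower the fluorescence signal relative to DMSO baseline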
# How it was run: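 Cell-free displacement of ANSA probe from 0.125uM TTR after 2 h incubation with chemical. Fluorescence read at 380 nm excitation/475 nm emission; loss of signal relative to DMSO indicates T4-site displacement.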
structure (smiles),measurement,setting,value
CCCc1cc(=O)[nH]c(=S)[nH]1,outcome,[1],inactive
same,outcome,[2],inactive
same,outcome,[3],inactive
same,outcome,[4],inactive
same,outcome,[5],inactive
same,outcome,[6],inactive
same,outcome,[7],inactive
C[C@]12C=CC(=O)C=C1CC[C@@H]1[C@@H]2C(=O)C[C@@]2(C)[C@H]1CC[C@]2(O)C(=O)CO,outcome,TTR (gene 7276),inactive
C=CCc1ccc(O)c(OC)c1,AC50,TTR (gene 7276),26.1 µM (active)
Cc1cccc(C)c1O,AC50,TTR (gene 7276),33.4 µM (active)
O=c1[nH]cc(F)c(=O)[nH]1,AC50,[1],9.06 µM (active)
same,AC50,[2],20.3 µM (active)
same,AC50,[3],5.89 µM (active)
same,AC50,[4],7.95 µM (active)
same,AC50,[5],7.1 µM (active)
same,AC50,[6],7.54 µM (active)
same,AC50,[7],8.12 µM (active)
Cc1c(C(=O)O)c(O)cc2c1C(=O)c1c(O)c([C@@H]3O[C@H](CO)[C@@H](O)[C@H](O)[C@H]3O)c(O)c(O)c1C2=O,AC50,TTR (gene 7276),10.1 µM (active)
COc1cccc2c1C(=O)c1c(O)c3c(c(O)c1C2=O)C[C@@](O)(C(=O)CO)C[C@@H]3O[C@H]1C[C@H](N)[C@H](O)[C@H](C)O1,AC50,[1],5.85 µM (active)
same,AC50,[2],0.0902 µM (active)
same,AC50,[3],0.00878 µM (active)
same,AC50,[4],0.27 µM (active)
same,AC50,[5],0.0073 µM (active)
same,AC50,[6],0.00927 µM (active)
same,AC50,[7],0.00758 µM (active)
COc1cc(S(=O)(=O)O)c(C)cc1N=Nc1c(O)ccc2cc(S(=O)(=O)O)ccc12,AC50,TTR (gene 7276),30.8 µM (active)
COc1ccc2c(c1)c(CC(=O)O)c(C)n2C(=O)c1ccc(Cl)cc1,AC50,[1],16 µM (active)
same,AC50,[2],12.5 µM (active)
same,AC50,[3],10.1 µM (active)
same,AC50,[4],2.61 µM (active)
same,AC50,[5],6.52 µM (active)
same,AC50,[6],6.56 µM (active)
same,AC50,[7],4.99 µM (active)
same,AC50,TTR (gene 7276),1.93 µM (active)
CC1=C(/C=C/C(C)=C/C=C/C(C)=C/CO)C(C)(C)CCC1,AC50,[1],33.6 µM (active)
same,AC50,[2],66 µM (active)
same,AC50,[3],34.7 µM (active)
same,AC50,[4],39.3 µM (active)
same,AC50,[5],19.8 µM (active)
same,AC50,[6],26.8 µM (active)
same,AC50,[7],29.4 µM (active)
CC=Cc1ccc(O)c(OC)c1,AC50,TTR (gene 7276),13.6 µM (active)
Oc1ccc2ccccc2c1N=Nc1ccccc1,AC50,TTR (gene 7276),1.37 µM (active)
CCCCC(CC)COC(=O)CC(C(=O)OCC(CC)CCCC)S(=O)(=O)O (centres undefined),AC50,TTR (gene 7276),1.62 µM (active)
Cc1cccc(Nc2cc(Cl)nc(SCC(=O)O)n2)c1C,AC50,TTR (gene 7276),3.12 µM (active)
Cc1cc(NC(=O)C(=O)O)cc(C)c1Oc1ccc(O)c2c1CCC2,AC50,TTR (gene 7276),0.344 µM (active)
CC(=O)Oc1ccccc1C(=O)O,outcome,[1],inactive
same,outcome,[2],inactive
same,outcome,[3],inactive
same,outcome,[4],inactive
same,outcome,[5],inactive
same,outcome,[6],inactive
same,outcome,[7],inactive
Cc1ccc(C)c(O)c1C,AC50,TTR (gene 7276),21.9 µM (active)
